# Test results from the supplement of paper PMC9262897, “Low-cost anti-mycobacterial drug discovery using engineered E. coli” (Nature Communications, 2022).
# Counter-ions that a name gives are not always drawn. ± gives the standard deviation of the averaged measurements.
# Tested on: E. coli TESEC Mtb Alr
# Test: growth (OD600 after 10 h); higher = more growth (less inhibition)
# Settings: compound 0.1 mM
# Method: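 TESEC Mtb Alr E. coli, or the Alr+ wild-type control, in 384-well plates with Prestwick library compounds at 0.1 mM and 1% DMSO, across arabinose induction levels of 1E3 to 1E7 nM. Growth is read as OD600 after 10 h at 37 °C in triplicate biological replicates.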
# [1] = arabinose 1000 nM, raw OD600 reference: median of DMSO wells 0.294, cell-free background 0.041
# [2] = arabinose 10000 nM, raw OD600 reference: median of DMSO wells 0.264, cell-free background 0.041
# [3] = arabinose 100000 nM, raw OD600 reference: median of DMSO wells 0.201, cell-free background 0.041
# [4] = arabinose 1000000 nM, raw OD600 reference: median of DMSO wells 0.193, cell-free background 0.041
# [5] = arabinose 10000000 nM, raw OD600 reference: median of DMSO wells 0.146, cell-free background 0.041
structure (smiles),measurement,setting,value
C[C@@](Cc1ccc(O)c(O)c1)(NN)C(=O)O [Carbidopa],growth,[1],0.292 ± 0.024
same,growth,[2],0.118 ± 0.0053
same,growth,[3],0.228 ± 0.048
same,growth,[4],0.0919 ± 0.00096
same,growth,[5],0.193 ± 0.0067
CN1CCC(OC(c2ccccc2)c2ccccc2)CC1 [Diphenylpyraline hydrochloride],growth,[1],0.294 ± 0.021
same,growth,[2],0.256 ± 0.0056
same,growth,[3],0.162 ± 0.0083
same,growth,[4],0.141 ± 0.0025
same,growth,[5],0.1486 ± 0.0014
CO[C@@]1(NC(=O)Cc2cccs2)C(=O)N2C(C(=O)O)=C(COC(N)=O)CS[C@@H]21 [Cefoxitin sodium salt],growth,[1],0.0385 ± 0.0017
same,growth,[2],0.0398 ± 0.0004
same,growth,[3],0.0383 ± 0.0013
same,growth,[4],0.03983 ± 0.00029
same,growth,[5],0.0389 ± 0.00036
CC(C)(C)NC[C@H](O)COc1ccccc1C1CCCC1 [Penbutolol sulfate],growth,[1],0.225 ± 0.0034
same,growth,[2],0.321 ± 0.0081
same,growth,[3],0.162 ± 0.011
same,growth,[4],0.128 ± 0.0083
same,growth,[5],0.142 ± 0.013
CCN1C(=O)NC(c2ccccc2)C1=O (stereo not given) [Ethotoin],growth,[1],0.304 ± 0.008
same,growth,[2],0.254 ± 0.0063
same,growth,[3],0.191 ± 0.009
same,growth,[4],0.187 ± 0.006
same,growth,[5],0.142 ± 0.0016
CCC(Cc1c(I)cc(I)c(N)c1I)C(=O)O (stereo not given) [Iopanoic acid],growth,[1],0.0987 ± 0.0055
same,growth,[2],0.0635 ± 0.0046
same,growth,[3],0.097 ± 0.003
same,growth,[4],0.0566 ± 0.001
same,growth,[5],0.0777 ± 0.0027
CCOC(=O)/C=C(C)/C=C/C=C(C)/C=C/c1c(C)cc(OC)c(C)c1C [Etretinate],growth,[1],0.308 ± 0.015
same,growth,[2],0.257 ± 0.011
same,growth,[3],0.211 ± 0.0087
same,growth,[4],0.161 ± 0.0097
same,growth,[5],0.151 ± 0.0019
CC(C)[C@H](N)C(=O)OCCOCn1cnc2c(=O)nc(N)[nH]c21 [Valacyclovir hydrochloride],growth,[1],0.302 ± 0.0067
same,growth,[2],0.2661 ± 0.0012
same,growth,[3],0.22 ± 0.039
same,growth,[4],0.195 ± 0.0058
same,growth,[5],0.144 ± 0.0025
